Test results reported in article PMC5540273 (PLoS ONE, 2017).

Tested on: FGFR4
Settings: concentration: 1 μM, replicates: in singlicate; n = 1
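Note: KINOMEscan kinase panel screen.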

| SMILES | %Inh [%] |
| --- | --- |
| CN1CCN(Cc2cccc(-c3ccc4c(Nc5ccc(Oc6ccccc6)cc5)ccnc4c3)c2)CC1 [GW578342] | 0 |
| Nc1ncc(-c2ccc3nccc(-c4ccncc4)c3c2)cc1S(=O)(=O)N1CCOCC1 [GSK1627798] | 0 |
| CN(C)S(=O)(=O)c1cc(-c2ccc3nccc(-c4cccc(S(N)(=O)=O)c4)c3c2)cnc1N [GSK1669921] | 13 |
| CCn1c(-c2nonc2N)nc2c(C#CC(C)(C)O)ncc(OCCCCN)c21.O=C(O)C(F)(F)F.O=C(O)C(F)(F)F [GSK507274] | 9 |
| Cc1ccc(C)c(NC(=O)NC2CCN(c3ccnc(Nc4ccc(F)cc4)n3)C2)c1 (centres unmarked) [GSK1379720] | 5 |

Tested on: FGR
Settings: concentration: 1 μM, replicates: in singlicate; n = 1

| SMILES | %Inh [%] |
| --- | --- |
| Cn1cc(-c2[nH]c3cc(NC(=O)[C@H](N)C4CCCCC4)cc4c3c2C=NNC4=O)cn1 | 87 |
| O=C(Nc1ccccc1F)NC1CCN(c2ccnc(Nc3ccc(F)cc3)n2)CC1 [GSK1379800] | 18 |
| Cc1ccc(F)c(C(=O)Nc2cccc(-c3nn4ccccc4c3-c3ccnc(Nc4cccc(F)c4)n3)c2)c1F [GSK361061] | 91.4 |
| O=C(O)C(F)(F)F.O=C(O)C(F)(F)F.O=c1[nH]ccc2nc(N[C@@H]3CCCNC3)nc(Nc3ccc(S(=O)(=O)N4CCOCC4)cc3)c12 [GSK2177277] | 91.2 |
| CN1CCN(CCCNc2nccc(-c3c(-c4ccc(F)cc4)nn4cc(C(F)(F)F)ccc34)n2)CC1 [GW621581] | 6 |
| CSc1cccc2c(-c3ccncn3)c(-c3ccc(F)cc3)nn12 [GW514786] | 10 |
| O=C(Nc1cccc(-c2nn3ccccc3c2-c2ccnc(Nc3cccc(C(F)(F)F)c3)n2)c1)c1c(F)cccc1F [GSK292658] | 92.5 |
| COc1ccc(Nc2nccc(N3CCC(NC(=O)Nc4cccc(OC)c4)C3)n2)cc1 (centres unmarked) [GSK1379742] | 17 |
| Cc1cccc(NC(=O)Nc2ccc(Oc3ncnc4ccn(C)c34)cc2)c1 | 0 |
| O=C(NC1CCN(c2ccnc(Nc3ccc(F)cc3)n2)C1)c1cc2ccccc2s1 (centres unmarked) [GSK1379716] | 25 |
| O=c1[nH]cc(-c2ccc(N3CCOCC3)cc2)c2sc(-c3cn[nH]c3)cc12 [GSK2276055] | 0 |
| Nc1ncc(-c2cccnc2)c2scc(-c3ccc4c(c3)CCN4C(=O)Cc3ccccc3)c12 [GSK683281] | 25 |
| O=C(Nc1cccc(Oc2ccc3nc(NC(=O)C4CC4)cn3n2)c1)c1ccccc1C(F)(F)F | 55 |
| Cl.Cl.NCC(NCc1ccc(-c2ccnc3[nH]ccc23)s1)c1ccccc1 (centres unmarked) [GSK1321565] | 23 |
| COc1ccc(CNC(=O)NC2CCN(c3ccnc(Nc4ccc(F)cc4)n3)CC2)cc1 [GSK1379788] | 19 |
| CCn1c(-c2nonc2N)nc2c(C#CC(C)(C)O)nc(OC[C@H](N)c3ccccc3)cc21 [GSK943949] | 0 |
| CN(c1ccc(NC(=O)Nc2cc(C(F)(F)F)ccc2F)cc1)c1ccnc(Nc2ccc(S(N)(=O)=O)cc2)n1 [GW809893] | 94.7 |
| O=C(Nc1n[nH]c2nc(-c3ccc(O)cc3)ccc12)C1CC1 [SB-710363] | 11 |
| O=C(Nc1cccc(-c2nn3ccccc3c2-c2ccnc(Nc3cccc(F)c3)n2)c1)c1c(F)ccc(F)c1Cl [GSK357952] | 97.1 |
| Nc1ncnc2c1nc(-c1ccccc1)n2-c1ccccc1 [SKF-97293] | 31 |
| Cc1cccc(Nc2nc(N[C@H]3CCNC3)ncc2C(N)=O)c1.Cl [GSK2197149] | 82 |
| COc1cccc(C2=C(Nc3ccc(Cl)c(C(=O)O)c3)C(=O)NC2=O)c1 [SB-390769] | 24 |
| COc1cc(Nc2nccc(-c3c(-c4cccc(NC(=O)c5c(F)cccc5F)c4)nn4ccccc34)n2)cc(OC)c1OC [GSK323521] | 27 |
| CC(=O)Nc1nc2cnc(Nc3cc(NC(=O)c4cccc(C5(C#N)CC5)c4Cl)ccc3C)nc2s1 | 52 |
| c1ccc(Oc2ccc(Nc3ccnc4cc(-c5ccc(CNCCN6CCOCC6)o5)ccc34)cc2)nc1 [GW567145] | 68 |
| CNC(=O)c1ccccc1Nc1nc(Nc2ccc(N3CCOCC3)cc2)ncc1Cl.Cl [GSK1576028] | 98.1 |
| Cl.Cl.NCC(NC(=O)c1cc(-c2ccccc2)c(-c2ccnc3[nH]ccc23)s1)c1ccccc1 (centres unmarked) [GSK1321561] | 35 |
